Data as given in the supplement of paper PMC12669032.
Unmarked numbers belong to inactive results.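 The calls were made as follows: active = AUC reduced over 20% with Padj below 0.05 in at least 2 of 3 replicates; inactive = otherwise.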

Columns and labels:
Experiment in all cases: growth AUC relative to DMSO control (median of replicates) (fraction); higher = more growth (less inhibition), active = hit call of the paper
Conditions in all cases: 20 µM; 24 h
Akkermansia muciniphila = system: Akkermansia muciniphila
How it was run: (§1)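 Gut bacterial monocultures in mGAM were treated with 20 µM compound (1% DMSO) and grown anaerobically at 37 °C in round-bottom 96-well plates from OD600 0.05. OD600 was read hourly for 24 h, with the minimum OD set to 0. Area under the growth curve was normalised to the plate median of solvent-only wells, or to row and column medians on the industrial chemical plate. Each value is the median of three biological replicates, each grown on a separate day.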

Bacteroides caccae = system: Bacteroides caccae
How it was run: as §1

Bacteroides clarus = system: Bacteroides clarus
How it was run: as §1

Bacteroides dorei = system: Bacteroides dorei
How it was run: as §1

Bacteroides stercoris = system: Bacteroides stercoris
How it was run: as §1

[1] = system: Bacteroides thetaiotaomicron
How it was run: as §1

Bacteroides uniformis = system: Bacteroides uniformis
How it was run: as §1

[2] = system: Bifidobacterium longum subsp. longum
How it was run: as §1

Clostridium difficile = system: Clostridium difficile
How it was run: as §1

Collinsella aerofaciens = system: Collinsella aerofaciens
How it was run: as §1

SMILES	growth AUC (Akkermansia muciniphila)	growth AUC (Bacteroides caccae)	growth AUC (Bacteroides clarus)	growth AUC (Bacteroides dorei)	growth AUC (Bacteroides stercoris)	growth AUC [1]	growth AUC (Bacteroides uniformis)	growth AUC [2]	growth AUC (Clostridium difficile)	growth AUC (Collinsella aerofaciens)
CCCSP(=O)(OCC)SCCC	1.14	0.994	1.02	0.962	1.02	0.998	0.98	1.02	0.997	0.99
CCCC1COC(Cn2cncn2)(c2ccc(Cl)cc2Cl)O1 (stereo not given)	1.02	0.952	0.912	0.945	0.854	0.902	0.871	0.97	0.956	0.981
CCNc1nc(Cl)nc(NC(C)(C)C#N)n1	0.889	1.02	0.983	1.04	0.946	0.998	0.986	0.946	1.05	0.997
CCOP(=O)(SC(C)CC)N1CCSC1=O (stereo not given)	0.9	1.02	0.977	1	1.07	0.992	0.996	1.02	1.02	1.05
O=C(O)c1nc(Cl)ccc1Cl	1.11	1.01	1.02	1.03	1.11	0.993	1.01	1.03	0.975	0.982
CC(C)N(C)S(=O)(=O)NC(=O)c1cc(-n2c(=O)cc(C(F)(F)F)n(C)c2=O)c(F)cc1Cl	0.916	1.02	0.989	1	1.09	0.951	0.94	1	0.976	1.04
COC(=O)NCc1cc(/C(C)=N\OCc2cccc(C)n2)ccc1Cl	1.07	0.936	0.984	0.949	0.939	0.995	0.902	1.03	0.968	0.969
OC[C@@H](O)[C@H]1O[C@@H]2O[C@H](C(Cl)(Cl)Cl)O[C@@H]2[C@H]1O (mixture of isomers)	0.979	1.02	0.978	1.04	0.952	1.01	1.04	0.969	1.03	0.975
CCOP(=S)(OCC)Oc1nc(Cl)c(Cl)cc1Cl	0.91	0.999	0.95	1.03	1.07	0.978	1	0.943	1.01	0.986
Oc1c(Cl)c(Cl)cc(Cl)c1Cl	0.834	0.81	0.726 (active)	0.758	0.684	0.794	0.636 (active)	0.974	0.941	0.941
C[C@@H](Oc1ccc(Oc2cnc3cc(Cl)ccc3n2)cc1)C(=O)O	1.07	0.938	1.05	1	1.29	0.986	0.988	0.964	0.989	0.976
CCCC(Cn1cncn1)c1ccc(Cl)cc1Cl (stereo not given)	1.01	0.936	0.987	0.977	1.2	0.949	0.941	1.07	0.911	0.992
CNC(=O)Oc1ccccc1OC(C)C	0.914	0.993	0.977	1.01	1.01	0.975	0.979	0.996	0.986	0.955
N#Cc1c(Cl)cccc1Cl	0.866	1.03	0.979	1.04	0.989	1	0.922	0.898	1.01	1.02
CCCCCCCCn1sccc1=O	1.04	0.924	0.442 (active)	0.912	0.995	0.689 (active)	0.731	0.571 (active)	0.848	0.776 (active)
CCOP(=O)(OCC)Oc1ccc(S(C)(=O)=O)cc1	1.01	0.99	0.995	1.01	0.937	0.997	1.03	1.04	0.991	1.01
Cc1cnc2c(C(=O)O)c(Cl)ccc2c1	0.939	0.996	0.986	1.03	1.03	0.995	1.04	0.967	0.995	1.01
O=C1c2ccccc2C(=O)N1SC(Cl)(Cl)Cl	1	1.02	0.977	1.04	0.995	0.999	1.05	0.988	1.01	0.983
Nc1nc(N)[nH]c(=O)n1	1.05	1.02	0.994	1.04	1	1.01	1.01	1.02	1	1.1
C/C(=N/Nc1nc(C)cc(C)n1)c1ccccc1C	1.24	1.01	1.06	1	1.1	0.963	1.03	1.01	0.99	0.979
CNC(=O)Oc1cccc2c1OC(C)(C)O2	0.915	1.07	1.01	0.982	1.02	1.04	0.997	1.06	1.06	1
ClC1=C(Cl)[C@]2(Cl)C3CC=CC3[C@@]1(Cl)C2(Cl)Cl (stereo not given in full)	0.898	1.03	0.999	0.992	0.973	0.981	0.971	0.994	0.997	0.965
COc1cc(C)c(C(=O)c2c(OC)ccc(Br)c2C)c(OC)c1OC	1.05	1	0.959	0.992	0.958	0.951	0.91	0.885	1.03	0.956
CCC(C)(CC)c1cc(NC(=O)c2c(OC)cccc2OC)on1	1.05	1.01	0.949	1.03	1.04	0.959	0.965	1.04	1	0.959
CCCN(CCOc1c(Cl)cc(Cl)cc1Cl)C(=O)n1ccnc1	1.05	0.886	0.967	0.941	1.14	0.869	0.836	0.89	0.982	1.02
COCc1cnc(C2=NC(C)(C(C)C)C(=O)N2)c(C(=O)O)c1 (stereo not given)	1.12	0.971	1.03	0.918	1	0.999	1.01	1.22	0.973	0.998
O=C(O)C(F)(F)C(F)(F)C(F)(F)C(F)(F)C(F)(F)C(F)(F)C(F)(F)C(F)(F)F	1.01	1	1.02	1.03	1.08	1.07	1.02	1.03	0.997	0.997
CCS(=O)(=O)c1cccnc1S(=O)(=O)NC(=O)Nc1nc(OC)cc(OC)n1	0.976	1.01	0.983	0.993	0.963	0.981	0.974	0.995	0.942	1
